Inconclusive results are not listed. A call without a number means that no potency is given here. Calls of active or inactive are those of the source. Calls come from the whole dose curve; as a rule, active = well fitted inhibition curve with a large enough effect; inconclusive = small, poorly fitted or top-dose-only effect; inactive = no such curve, though single readings can be large or run the other way.
Potency is the fitted concentration of half-maximal effect.

This assay in a line: NS1 protein of Zika virus - qHTS assay to identify small molecule inhibitors in human HEK 293 cells (AID 1347053). Note: nearly all actives have a fitted effect of over 55% in size. The following applies: HEK293 ZIKV MR766 infection, NS1 TR-FRET, 24 h; series mostly up to 46.1 µM. In short, it runs like this:
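HEK 293 cells pretreated with compound for 1 h, then infected with ZIKV MR766 (MOI 0.5) for 24 h at 37 C. NS1 detected by TR-FRET with two anti-NS1 antibodies; normalized to uninfected (0%) and infected (100%) wells.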
Take `COc1nc(C)cnc1NS(=O)(=O)c1cccnc1-c1ccc(-c2nnco2)cc1`: the Potency result was “inactive”.

Regarding `C[C@@H](N)c1ccc(C(=O)Nc2ccnc3[nH]ccc23)cc1`, the Potency result is “inactive”.

Turning to `CCCC1OC2C[C@@H]3[C@H]4CCC5=CC(=O)C=C[C@]5(C)[C@H]4C(O)C[C@]3(C)[C@]2(C(=O)CO)O1` (stereo not given in full), the Potency entry is “inactive”.

For the molecule `O=C(O)C1=NC(C(=O)O)CC(C=CN2c3cc(O)c(OC4OC(CO)C(O)C(O)C4O)cc3CC2C(=O)O)=C1` (stereo not given), the Potency result is “inactive”.

For `Cc1cc2nc3c(=O)[nH]c(=O)nc-3n(CC(O)C(O)C(O)CO)c2cc1C` (stereo not given), the Potency entry was “inactive”.

As for `Cc1ccc(S(=O)(=O)OCC(=O)Nc2ccc(C(=O)O)c(O)c2)cc1`, the Potency result is “inactive”.

Take `CC1(C)OC2CC3C4CC(F)C5=CC(=O)C=CC5(C)C4C(O)CC3(C)[C@]2(C(=O)CO)O1` (stereo not given in full): the Potency result is “inactive”.

Turning to `Cc1ccc(C(=O)N(CCCN)[C@@H](c2oc3cc(Cl)ccc3c(=O)c2Cc2ccccc2)C(C)C)cc1`, the Potency is 10.5 µM (active).

In the case of `CN1c2ccccc2C(=O)N2CCc3c([nH]c4ccccc34)C21` (stereo not given), the Potency entry was “inactive”.

`Cc1cc(C(C)Nc2ccccc2)c2nc(N3CCOCC3)cc(=O)n2c1` (stereo not given): the Potency result is “inactive”.

Take `CCN1C[C@H](C)n2c(c(O)c3c(=O)n(Cc4ccc(F)c(Cl)c4)nc(C(=O)NC)c32)C1=O`: the Potency result was “inactive”.

On to `NCC1CCC(C(=O)O)CC1` (stereo not given), for which the Potency entry is “inactive”.

`CCNC(=O)CCCC=CC[C@@H]1[C@H](C=CC(O)CCc2ccccc2)[C@@H](O)C[C@@H]1O` (stereo not given in full): the Potency entry is “inactive”.

Regarding `c1cc(OCCN2CCCCC2)cc(-c2n[nH]c3ccc(-c4ncn[nH]4)cc23)c1`, the Potency result was “inactive”.

On to `O=C(NC[C@H](O)CO)c1ccncc1Nc1ccc(I)cc1F`, for which the Potency entry is “inactive”.

Turning to `COc1cc2ncn(-c3cc(OCc4ccccc4S(C)(=O)=O)c(C#N)s3)c2cc1OC`, the Potency entry is “inactive”.

Turning to `COc1cc(Nc2nc3ccccc3nc2NS(=O)(=O)c2ccc(NC(=O)c3ccc(C)c(OC)c3)cc2)cc(OC)c1`, the Potency entry was “inactive”.

Consider `CNC(=O)[C@H](CC1=CN=C2C=CCC=C12)NC(=O)[C@@H](CC(=O)NO)CC(C)C`, for which the Potency result was “inactive”.

In the case of `CN(C)c1ccccc1CN1CCCN(Cc2ccccc2N(C)C)C1c1ccncc1`, the Potency was 11.8 µM (active).

In the case of `C[C@H](c1ccc(F)cc1CCCC(=O)O)N(c1cc(F)ccc1F)S(=O)(=O)c1ccc(Cl)cc1`, the Potency entry is “inactive”.

For the molecule `CCCCC[C@H](O)C=C[C@H]1[C@H](O)CC(=O)[C@H]1CCCCCCC(=O)O`, the Potency result is “inactive”.

`Cc1cnc(-c2cc(N3CCN(C(=O)CCS(C)(=O)=O)CC3)ncc2Cl)c(C)c1`: the Potency entry is “inactive”.

With `COc1cc(F)c(C(C)C)cc1-c1ccc(C(F)(F)F)cc1CN1C(=O)O[C@H](c2cc(C(F)(F)F)cc(C(F)(F)F)c2)[C@@H]1C`, the Potency entry was “inactive”.

With `CCN1CCN(c2ccc(Nc3cc(N(C)C(=O)Nc4c(Cl)c(OC)cc(OC)c4Cl)ncn3)cc2)CC1`, the Potency entry is “inactive”.

As to `CNC(=O)c1ccc2c(C(=Nc3cccc(CN(C)C)c3)c3ccccc3)c(O)[nH]c2c1`, the Potency result was “inactive”.

`CN(C)CCOc1ccc(C(=C(CCCl)c2ccccc2)c2ccccc2)cc1`: the Potency entry is “inactive”.

Take `Nc1[nH]nc2nnc(-c3c(-c4ccccc4)nn4ccccc34)cc12`: the Potency entry was “inactive”.

In the case of `Cc1cc(CS(=O)(=O)c2ccccc2)cc(OCc2ccc(CN3CCC[C@H]3CO)cc2)c1`, the Potency result is “inactive”.

In the case of `COC(=O)N1CCN(Cc2cccc(NC(=O)Nc3ccc(C)nc3)c2F)CC1`, the Potency entry is “inactive”.

On to `CC[C@H](C=C[C@@H](C)[C@H]1CC[C@H]2[C@@H]3CC=C4C[C@@H](O)CC[C@]4(C)[C@@H]3CC[C@]12C)C(C)C`, for which the Potency entry is “inactive”.

As to `CN(C)CCN(Cc1ccc(Cl)cc1)c1ccccn1`, the Potency result was “inactive”.

Turning to `CC(=O)N1CCN(c2ccc(OCc3nn(C)c(C)c3-c3cccc4c(CCCOc5cc(C)c(Cl)c(C)c5)c(C(=O)O)n(Cc5cccnc5)c34)cc2)CC1`, the Potency entry is “inactive”.

Consider `CC(C)CN(C[C@H](O)[C@H](Cc1ccccc1)NC(=O)O[C@H]1CCOC1)S(=O)(=O)c1ccc(N)cc1`, for which the Potency entry was “inactive”.

As to `CC(C)CN(C[C@@H](O)[C@H](Cc1ccccc1)NC(=O)O[C@H]1CO[C@H]2OCC[C@H]21)S(=O)(=O)c1ccc(N)cc1`, the Potency result is “inactive”.

Take `O=c1cc(-c2ccc(O)c(O)c2)oc2cc(O)cc(O)c12`: the Potency result is “inactive”.

As for `Cc1ccc(NC(=O)Nc2cc(C(F)(F)F)ccc2F)cc1Nc1ccc2c(c1)NC(=O)C2=Cc1ccc[nH]1`, the Potency entry was “inactive”.

For `Oc1ccc(C=Cc2cc(O)cc(O)c2)cc1`, the Potency result was “inactive”.

Take `CN1CCN2c3ncccc3Cc3ccccc3C2C1` (stereo not given): the Potency entry is “inactive”.

`NS(=O)(=O)c1cc(Cl)c(Cl)c(S(N)(=O)=O)c1`: the Potency result was “inactive”.

Turning to `N=C1SC(=Cc2ccc(-c3ccc4c(c3)C(=O)NC4=O)o2)C(=O)N1c1ccc(Br)cc1`, the Potency entry is “inactive”.

The values above are taken from PubChem BioAssay (NCATS).
